From PubChem BioAssay (NCATS) come the findings set out here.

Records with an inconclusive call do not appear. Entries that show only a call come without a potency. Calls of active or inactive are those of the source. Calls follow the shape of the dose curve; as a rule, active = well fitted inhibition curve with a large enough effect; inconclusive = small, poorly fitted or top-dose-only effect; inactive = flat fitted curve, though single readings scatter.

This test concerns CRL-7250. Description: qHTS assay to identify novel small-molecules to repurpose for Merkel cell carcinoma treatment (AID 1296009). Also: nearly all actives have a fitted effect of over 60% in size. As to conditions: MCC and control cell lines, CellTiter-Glo viability, 72 h; series mostly up to 92 µM. Summed up:
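CellTiter-Glo luminescence after 72 hr compound exposure at 37 degree celsius gave cell viability. Libraries NPC and MIPE were run as 8- and 11-point dose responses; RLUs normalized to DMSO (negative) and no-cell (cytotoxicity) controls.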
In general terms: qHTS replaces the single test concentration by a dilution series.
For the compound `CC(=O)O[C@@H]1CC2C(C)(C)C(=O)C=C[C@]2(C)C2CC[C@@]3(C)[C@H](c4ccoc4)OC(=O)[C@H]4O[C@]43[C@@]21C` (stereo partly drawn), the Potency result was “inactive”. On the same count and under the same terms, under `CC1=CC(=O)CC(C)(CO[C@@H]2O[C@H](CO)[C@@H](O)[C@H](O)[C@H]2O)C1(O)/C=C/C(C)=C/C(=O)O` (stereo partly drawn) stands “inactive”; under `COC(=O)[C@@]1(O)C=CC[C@@H]2[C@@]3(C)C[C@@H](c4ccoc4)OC(=O)[C@H]3CC[C@]21C`, “inactive”. The same measure, in the same setting: the value for `COc1cc(COC2OC(CO)C(O)C(O)C2O)cc(OC)c1O` (stereo not drawn) was “inactive”; that for `Cc1cc(Cn2cnc3c2CC(C(=O)O)N(C(=O)C(c2ccccc2)c2ccccc2)C3)ccc1N(C)C` (stereo not drawn) was “inactive”; that for `COc1cc(O)c2c(c1Cl)CC(C)OC2=O` (stereo not drawn) was “inactive”. The same measure, in the same setting: the value for `CC(C)(C)c1ccc(C(=O)Nc2cn3cc(-n4ccnc4)ccc3n2)cc1` was “inactive”. With `Cc1c(C(=O)NCc2cccnc2)nn(-c2ccc(Cl)cc2Cl)c1-c1ccc(Cl)cc1`, the Potency entry is “inactive”. Regarding `CN1CCCC1Cc1c[nH]c2ccc(CCS(=O)(=O)c3ccccc3)cc12` (stereo not drawn), the Potency result was “inactive”. As for `CCN[C@@H]1C[C@H](N)[C@@H](O[C@H]2OC(CN)=CC[C@H]2N)[C@H](O)[C@H]1O[C@H]1OC[C@](C)(O)[C@H](NC)[C@H]1O`, the Potency result is “inactive”.

Regarding `CCCCCCc1cccc(NC(=O)[C@H](N)CCP(=O)(O)O)c1`, the outcome is “inactive [at 9.27 µM]”. For the compound `COc1ccc(C2=CC(=O)OC2Cc2ccc(O)cc2)c(O)c1` (stereo not drawn), the Potency result was “inactive”.

On to `C[C@@H]1O[C@@H](O[C@H]2[C@H](O)[C@@H](O)[C@H](OC[C@H]3O[C@@H](OC(=O)[C@]45CCC(C)(C)C[C@H]4C4=CCC6[C@@]7(C)CC[C@H](O[C@@H]8OC[C@H](O)[C@H](O[C@@H]9O[C@H](CO)[C@@H](O)[C@H](O)[C@H]9O)[C@H]8O)[C@@](C)(CO)C7CC[C@@]6(C)[C@]4(C)CC5)[C@H](O)[C@@H](O)[C@@H]3O)O[C@@H]2CO)[C@H](O)[C@H](O)[C@H]1O` (stereo partly drawn), for which the outcome was “inactive [at 9.27 µM]”. Regarding `COc1ccc(-c2ccc(-c3cn(C(=O)N4CCCCC4c4ccccc4)nn3)cc2)cc1` (stereo not drawn), the Potency entry is “inactive”. Still for that read-out and setting: under `Cc1cccc(NC(=O)CN2CCC(c3ccccn3)CC2)c1` stands “inactive”; under `CC1=CC(=O)[C@]2(O[C@@H]3O[C@@H](C)[C@H](O)[C@@H](O)[C@H]3O)C=CO[C@@H](O[C@@H]3O[C@H](CO)[C@@H](O)[C@H](O)[C@H]3O)[C@H]12`, “inactive”.

`CC1OC(OC2CCC3(C)C(CCC4(C)C3CC=C3C5CC(C)(C)CCC5(C(=O)OC5OC(CO)C(O)C(O)C5O)CCC34C(=O)O)C2(C)C)C(O)C(O)C1O` (stereo not drawn): the Potency entry is “inactive”. Same read-out and setting: the value for `CC(=O)OC1C(O)C(C)=C(CCC(C)CC(=O)O)C2(C)CCCC(C)(C)C12` (stereo not drawn) was “inactive”; that for `OC[C@H]1O[C@@H](Oc2ccccc2)[C@H](O)[C@@H](O)[C@@H]1O` was “inactive”; that for `Cc1c(C)c(NCC(=O)N(C)C2CCN(Cc3ccc(C(N)=O)cc3)CC2)c(C)c(C)c1N` was “inactive”. The same measure, in the same setting: under `CC1CCC2C(C)(C)C(O)CCC2(C)C12Cc1c(O)cc3c(c1O2)CN(C(CCCN=C(N)N)C(=O)O)C3=O` (stereo not drawn) stands “inactive”. Same read-out and setting: the value for `C[C@@H]1O[C@@H](O[C@H]2[C@@H]3C=CO[C@@H](O[C@@H]4O[C@H](CO)[C@@H](O)[C@H](O)[C@H]4O)[C@@H]3[C@@]3(CO)O[C@@H]23)[C@H](OC(=O)/C=C/c2ccc(O)c(O)c2)[C@H](O)[C@H]1O` was “inactive”.

For `CC1(C)CC[C@@]2(C(=O)O[C@@H]3O[C@H](CO)[C@@H](O)[C@H](O)[C@H]3O)C(C1)C1=CCC3[C@@]4(C)CC[C@@H](O[C@@H]5O[C@H](C(=O)O)[C@@H](O[C@@H]6OC[C@@H](O)[C@H](O)[C@H]6O)[C@H](O[C@@H]6OC[C@](O)(CO)[C@H]6O)[C@H]5O)C(C)(C)C4CC[C@@]3(C)[C@]1(C)C[C@H]2O` (stereo partly drawn), the outcome was “inactive [at 9.27 µM]”. As for `CC(C#N)C(C)O[C@@H]1O[C@H](CO)[C@@H](O)[C@H](O)[C@H]1O` (stereo partly drawn), the Potency entry was “inactive”. As for `C/C=C1/[C@H](O[C@@H]2O[C@H](CO)[C@@H](O)[C@H](O)[C@H]2O)OC=C(C(=O)OC)[C@H]1CC(=O)O[C@@H]1O[C@H](CO)[C@@H](O)[C@H](O)[C@H]1O`, the Potency entry was “inactive”. Take `CC(C)(CO)c1cc2cc(NC(=O)C3(c4ccc5c(c4)OC(F)(F)O5)CC3)c(F)cc2n1CC(O)CO` (stereo not drawn): the Potency entry is “inactive”.

As for `CCCC(N[C@@H](C)C(=O)N1[C@H](C(=O)O)C[C@@H]2CCCC[C@@H]21)C(=O)OCC` (stereo partly drawn), the Potency result was “inactive”.

In the case of `CC1=C2C(=O)C=C(CO)C2C2OC(=O)C(CS(=O)(=O)O)C2C(OC(=O)Cc2ccc(O)cc2)C1` (stereo not drawn), the Potency result is “inactive”.
